These results are taken from PubChem BioAssay (NCI).

Common to all, as to experiment: NCI-60 one-dose screen, 48 h (100 = growth as untreated, 0 = no growth, -100 = all killed)
Common to all, as to conditions: 10 µM unless noted

In assay [1] the test system is NCI-H23 lung.
Assay [2] concerns NCI-H226 lung.
The test system of assay [3] is NCI-H322M lung.
Assay [4] deals with HOP-62 NSCLC.
Assay [5] has as its system NCI-H460 lung.
Assay [6] has as its system HOP-92 NSCLC.
Assay [7] relates to NCI-H522 lung.
In assay [8] the test system is A549/ATCC NSCLC.
For assay [9], the system named is 786-0 renal.
In assay [10] the test system is COLO 205 colon.

This is part of a sample that, as a whole, favours compounds with a hit. Of some 83,000 tested, about 20% had one in any assay.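 Cell lines were cultured in 96-well plates, exposed to a single compound concentration, and assessed for percent growth 48 hours later.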 A number with no mark means an inactive call. Calls of active or inactive are those of the source. The calls were made as follows: active = growth percent below 10; inactive = the rest.

With `O=C(NCCN1CC1)C(=O)NCCN1CC1`, the growth in assay [1] was 90.5%; in [2] it was 87.4%; in assay [3], 102%; in assay [4], 84.5%; in assay [5], 58%; in [6] it was 103%. Moreover, the growth in [7] is 62.7%; in assay [8], 75.3%; in assay [9], 98.3%; in assay [10], 88.7%.

On to `O=[N+]([O-])c1ccc(OP(=O)(CCl)N(CCCl)CCCl)cc1` (stereo not given), for which the growth was 108% in assay [1]; 98.9% in [2]; 103% in assay [3]; 93.5% in assay [4]; 105% in assay [5]; 114% in assay [6]. Further, the growth in assay [7] was 74.8%; in assay [8], 102%; in [9], 97.9%; in assay [10], 112%.

For `COC(=O)C1CCC(NC(=O)c2csc([C@@H](C[C@H](C(C)C)N(C)C(=O)[C@@H](NC(=O)[C@H]3CCCCN3C)C(C)C)OC(C)=O)n2)CC1` (stereo not given in full), the growth is 32% in [1]; 17% in assay [2]; 47.8% in assay [3]; 7.46% (active) in assay [4]; 6.14% (active) in [5]; 32.2% in [6]. Moreover, the growth in assay [7] was -25% (active); in [8], 15.9%; in [9], 13%; in [10] it was -71.1% (active).

On to `CC[C@H](C)[C@@H]1OC(=O)C(C)(C)[C@H](O)[C@H](Cc2ccccc2)OC(=O)[C@H](C(C)C)OC(=O)[C@@H](NC(=O)c2cccc(NC=O)c2O)[C@@H](C)OC1=O`, for which the growth in [1] is 36.4%; in [2], 51.2%; in assay [3] it was 78.9%; in assay [4] it was 45%; in assay [5], 19%; in [6], 68%. The growth is 38.9% in [7], 49.5% in [8], 64.5% in assay [9] and 43.6% in assay [10].

With `CCOC(=O)CCC(NC(=O)C(Cc1ccc(N(CCCl)CCCl)cc1)NC=O)C(=O)OCC` (stereo not given), the growth is 1.98% (active) in assay [1]; 57.5% in assay [2]; 88% in assay [3]; 113% in assay [4]; 8.71% (active) in assay [5]; -2.74% (active) in assay [6]. Moreover, the growth was -67.6% (active) in assay [7], 61.8% in [8], -40.8% (active) in assay [9] and 111% in assay [10].

Take `CN1CC(CNC(=O)OCc2ccccc2)CC2c3cccc4c3c(cn4C)CC21` (stereo not given): the growth in assay [1] is 71.6%; in assay [2], 78%; in assay [3], 82.9%; in assay [4] it was 35.2%; in [5] it was 40.4%; in assay [6] it was 29.5%. Also, the growth was 60.5% in assay [7], 45.5% in assay [8], 42.8% in assay [9] and -72.5% (active) in assay [10].

Take `Cc1cc(N(CCCl)CCCl)ccc1C=Nc1cccnc1`: the growth in [1] was 56.6%; in assay [2], -45.2% (active); in assay [3], 108%; in assay [4], 60.4%; in assay [5], 26.5%; in assay [6] it was 44.8%. Moreover, the growth is 87.3% in [7], 67.9% in assay [8], 63% in assay [9] and 76.7% in [10].

On to `CCCCN(CCCC)P(=O)(Oc1ccccc1)Oc1ccccc1`, for which the growth is 53.7% in [1]; 73.9% in assay [2]; 85.1% in assay [3]; 85.8% in assay [4]; 59.9% in assay [5]; 48.3% in assay [6]. Also, the growth was 37.9% in assay [7], 49% in [8], 75% in [9] and 75.2% in assay [10].

In the case of `O=[N+]([O-])c1cc([N+](=O)[O-])c(Cl)cc1Cl`, the growth in assay [1] is -56.4% (active); in assay [2] it was -59% (active); in assay [3] it was 40.6%; in [4], -73.9% (active); in assay [5], -45.8% (active); in assay [6] it was -80.1% (active). The growth in assay [7] is -69.6% (active); in [8], 39.9%; in assay [9], -67.8% (active); in [10] it was -75.7% (active).

For the compound `CC(=O)O[C@H]1C(=O)[C@@]2(C)[C@H]([C@H](OC(=O)c3ccccc3)[C@]3(O)C[C@H](OC(=O)[C@H](OC(=O)OC[C@H]4COC(C)(C)O4)[C@@H](NC(=O)c4ccccc4)c4ccccc4)C(C)=C1C3(C)C)[C@]1(OC(C)=O)CO[C@@H]1C[C@@H]2O`, the growth is 21.6% in assay [1]; 55.5% in assay [2]; 14.9% in assay [3]; 21.7% in assay [4]; 4.16% (active) in assay [5]; 53.4% in [6]. Moreover, the growth in assay [7] is 5.12% (active); in assay [8] it was 12.5%; in assay [9] it was 20.2%; in assay [10], -15.1% (active).

Turning to `CC[CH2][Sn]([Cl])([Cl])[CH2]CC`, the growth was 76.9% in assay [1]; 86.4% in assay [2]; 131% in assay [3]; 82.4% in assay [4]; 107% in assay [5]; 110% in assay [6]. The growth was -87.2% (active) in [7], 99.3% in assay [8], 73.8% in [9] and 44.2% in assay [10].

Turning to `COc1ccc(Nc2ccc([N+](=O)[O-])cc2[N+](=O)[O-])cc1CN(CCCl)CCCl`, the growth was 18.4% in assay [1]; 39.7% in [2]; 45.8% in assay [3]; 35.8% in assay [4]; 7.13% (active) in assay [5]; 39.2% in [6]. The growth was 21.1% in [7], 33.5% in [8], 18.4% in assay [9] and 38% in assay [10].

For the compound `COc1cc2c(cc1OCCCCCn1c(-c3ccco3)nc3ccccc31)N=C[C@@H]1CCCN1C2=O`, the growth is -50% (active) in assay [1]; -14.9% (active) in assay [2]; -13% (active) in assay [3]; 6.15% (active) in [4]; 4.72% (active) in assay [5]; -5.94% (active) in assay [6]. In addition, the growth in [7] is -23.9% (active); in [8], 9.67% (active); in [9] it was 11.5%; in assay [10] it was 4.57% (active).

For the compound `CC12CCC(O)CC1=CCC1C2CCC2(C)C(O)CCC12` (stereo not given), the growth was 111% in assay [1]; 90% in assay [2]; 101% in [3]; 103% in assay [4]; 101% in [5]; 85.4% in assay [6]. The growth in assay [7] was 94.8%; in assay [8] it was 109%; in assay [9] it was 103%; in assay [10], 106%.

For `CCOP(=O)(Nc1ccc2c(c1)/C(=N/NC(N)=S)c1ccccc1-2)OCC`, the growth in assay [1] was 99%; in assay [2], 97.6%; in assay [3] it was 132%; in [4], 117%; in assay [5], 104%; in assay [6], 96.1%. The growth was 95.4% in assay [7], 99.5% in [8], 104% in [9] and 96.3% in assay [10].

In the case of `COC(=O)[C@H](Cc1c[nH]c2ccccc12)NC(=O)[C@@H](OC)[C@@H]1Cc2cc3cc(OC4CC(OC5CC(O)C(O)C(C)O5)C(O)C(C)O4)c(C)c(O)c3c(O)c2C(=O)[C@H]1OC1CC(OC2CC(OC3CC(C)(O)C(O)C(C)O3)C(O)C(C)O2)C(O)C(C)O1` (stereo not given in full), the growth in assay [1] was -20.3% (active); in assay [2] it was -38.6% (active); in assay [3] it was 6.45% (active); in assay [4] it was 9.74% (active); in assay [5], 6.58% (active); in assay [6], -13.9% (active). For the same compound, the growth in assay [7] was -28.2% (active); in assay [8], 12.7%; in assay [9] it was 1.54% (active); in assay [10], -39.5% (active).

Consider `C#Cc1ccc2c(c1)C(c1ccccc1F)=NCC(=O)N2C`, for which the growth in assay [1] was 57.8%; in assay [2], 73.1%; in [3] it was 69.6%; in assay [4], 48.3%; in assay [5] it was 18.9%; in assay [6], 73.2%. For the same compound, the growth in assay [7] is 8.61% (active); in assay [8] it was 47.9%; in assay [9], 63.4%; in assay [10] it was 18.4%.

`Nc1ccc(Cl)cc1`: the growth in [1] is 99.3%; in assay [2], 92.1%; in assay [3] it was 106%; in assay [4] it was 90.3%; in [5], 109%; in assay [6], 85.5%. Also, the growth is 89.3% in assay [7], 78.7% in assay [8], 97.7% in assay [9] and 95.9% in assay [10].

On to `O=C(Nc1ccc([N+](=O)[O-])cc1)C(Cl)(Cl)Cl`, for which the growth was 96.5% in [1]; 97.8% in assay [2]; 90.1% in assay [3]; 96.9% in [4]; 104% in assay [5]; 88% in assay [6]. Besides, the growth is 106% in [7], 94% in [8], 96.6% in assay [9] and 107% in assay [10].

With `CCN(CC)CCOC(=O)C(OC(C)C)(c1ccccc1)c1ccccc1`, the growth in assay [1] was 99.1%; in assay [2] it was 100%; in assay [3], 99.6%; in [4] it was 94.8%; in assay [5] it was 100%; in [6] it was 80.1%. The growth in assay [7] was 82.3%; in [8] it was 96.9%; in assay [9] it was 88.2%; in assay [10], 98%.

For `CCCC[C@H](NC(=O)[C@H]1CCCCN1C)C(=O)N(C)[C@H](C[C@@H](OC(C)=O)c1nc(C(=O)N[C@@H](Cc2ccccc2)C[C@H](C)C(=O)OCC)cs1)C(C)C`, the growth in [1] is 27.1%; in assay [2], 32.8%; in assay [3], 32.9%; in [4], 18.1%; in assay [5], 6.75% (active); in [6], 18.1%. The growth is -25% (active) in [7], 11% in assay [8], 3.81% (active) in assay [9] and -69.9% (active) in assay [10].

Regarding `CC[C@H](C)[C@@H]([C@@H](CC(=O)N1CCC[C@H]1[C@H](OC)[C@@H](C)C(=O)N[C@H](C)[C@@H](O)c1ccccc1)OC)N(C)C(=O)[C@@H](NC(=O)[C@@H](NC)C(C)C)C(C)C`, the growth in assay [1] is 27.9%; in [2], 66.9%; in [3] it was 50.8%; in [4] it was 25.8%; in assay [5], 9.17% (active); in [6], 11.5%. Further, the growth in assay [7] is -36.1% (active); in assay [8], 21.4%; in assay [9] it was 21.2%; in [10] it was -72.1% (active).

Regarding `C/C(=C\c1ccn(-c2ccc(N)c(F)c2)n1)[C@@H]1C[C@@H]2O[C@]2(C)CCC[C@H](C)[C@H](O)[C@@H](C)C(=O)C(C)(C)[C@@H](O)CC(=O)O1`, the growth in assay [1] is 30.4%; in [2] it was 50.9%; in [3], 25.7%; in [4], 38.1%; in assay [5], 15.9%; in assay [6], 53.2%. Besides, the growth is 18.7% in assay [7], 26.5% in assay [8], 25.3% in [9] and -8.2% (active) in assay [10].

On to `CN(C)C(=O)Oc1ccc(Br)cc1`, for which the growth was 102% in assay [1]; 101% in [2]; 86.1% in assay [3]; 93% in assay [4]; 104% in assay [5]; 107% in assay [6]. Further, the growth was 95.6% in assay [7], 100% in assay [8], 98.6% in assay [9] and 102% in assay [10].

`Cc1c(NS(=O)(=O)c2ccccc2)ccc([N+](=O)[O-])c1Cl`: the growth in [1] is 58.6%; in assay [2], 62.7%; in assay [3] it was 102%; in assay [4] it was 95.1%; in assay [5], 67%; in assay [6], -9.14% (active). The growth in assay [7] was 55.7%; in assay [8], 58.6%; in assay [9], 41.1%; in assay [10], 109%.
